# A selection: hits, their analogues and other compounds. The true share with any hit is near 5.6%.
# PHOSPHO1 inh = blocks human PHOSPHO1 phosphatase activity; recombinant PHOSPHO1, absorbance phosphatase assay; Q8TCT1; 1.1% of 290,000 active; inhibition, % at 13.3 µM; AID 1565; in the data active means inhibition above about 60%
# PfM18AAP inh-1 = PfM18AAP enzyme inhibition | recombinant PfM18AAP, H-Glu-NHMec fluorogenic cleavage | inhibition, % at 7.35 µM | 1.2% of 290,000 active | AID 1822;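 active means inhibition above the campaign mean inhibition over all tested compounds plus 3 SD, cut at about 28% in these data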;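 further: 0% = plate median of test compound wells and 100% = 2 mM ZnCl2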
# PfGluPho inh = PfG6PD (Plasmodium falciparum) enzyme inhibition | inhibition, % at 20 µM | PfGluPho enzyme, NADPH resazurin-diaphorase fluorescence | 0.78% of 350,000 active;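 active means inhibition reaching at least a set limit at 20 µM in the primary screen, cut at about 59% in these data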;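 further: 0% = DMSO wells with substrate and 100% = DMSO wells lacking glucose-6-phosphate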
# ALR inh = blocks human ALR sulfhydryl oxidase activity | P55789 | purified ALR, DTT oxidation, H2O2 HRP-luminol luminescence | inhibition, % (concentration not given with the values) | 3.8% of 290,000 active | AID 485317;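 active means mean replicate inhibition above about 79%, with every replicate also reaching it, limit read from the data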
# Target sequence (P55789 whole entry, looked up): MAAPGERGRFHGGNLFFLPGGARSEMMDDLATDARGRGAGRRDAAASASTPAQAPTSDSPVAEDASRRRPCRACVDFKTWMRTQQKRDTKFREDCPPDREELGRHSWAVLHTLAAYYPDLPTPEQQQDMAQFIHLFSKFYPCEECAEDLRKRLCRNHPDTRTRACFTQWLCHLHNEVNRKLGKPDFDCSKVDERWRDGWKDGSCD
# H9c2 protect = protects H9c2 cardiomyocytes from peroxide injury. H2O2 injury protection, ATPLite, 2 h. protection from H2O2 cell death, % at 20 µM. 0.63% of 360,000 active. AID 588492;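 active means compounds giving at least 50% protection of heart cells from peroxide-induced death in the single-dose screen, raw or plate-pattern-corrected value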;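 further: 0% = DMSO wells with peroxide and 100% = DMSO wells without peroxide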
# PfM18AAP inh-2 = confirmation of Plasmodium falciparum M18 aspartyl aminopeptidase inhibitors | shares compounds with PfM18AAP inh-1 | recombinant PfM18AAP, H-Glu-NHMec fluorogenic cleavage | inhibition, % at 7.35 µM | 28% of 2,400 active | AID 2170;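 active means mean inhibition over replicate wells above the hit cutoff set for the earlier primary screen, cut at about 29% in these data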;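 further: 0% = median of test compound wells and 100% = 2 mM ZnCl2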
# CTSL1 counter = Cathepsin L (human) inhibition, confirmation. shares compounds with PfM18AAP inh-1. purified cathepsin L1, Z-Leu-Arg-MCA fluorescence. inhibition, % at 5.96 µM. 2,400 tested, under 10 active;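 active means average inhibition across replicates above the hit cutoff set in the earlier primary screen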;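 further: 0% = median of test compound wells and 100% = Z-Phe-Ala-diazomethylketone 1 µM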
# Target sequence (P07711 whole entry, looked up): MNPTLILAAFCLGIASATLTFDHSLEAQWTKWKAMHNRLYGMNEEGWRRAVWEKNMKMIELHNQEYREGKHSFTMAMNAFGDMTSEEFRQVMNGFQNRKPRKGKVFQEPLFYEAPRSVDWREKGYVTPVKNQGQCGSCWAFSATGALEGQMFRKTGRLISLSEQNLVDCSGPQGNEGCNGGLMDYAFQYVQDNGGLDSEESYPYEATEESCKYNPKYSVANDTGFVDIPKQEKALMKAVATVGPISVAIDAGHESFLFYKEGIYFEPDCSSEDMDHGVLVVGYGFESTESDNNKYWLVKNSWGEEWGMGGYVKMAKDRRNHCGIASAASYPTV
# * hit, by the source's call; x = no result given.
SMILES,PHOSPHO1 inh,PfM18AAP inh-1,PfGluPho inh,ALR inh,H9c2 protect,PfM18AAP inh-2,CTSL1 counter
CCc1nc2ccc(C(=O)Nc3cccc(OCC(=O)N(C)C)c3)cn2c1N(C)Cc1ccc(OC)cc1,x,x,x,x,19,x,x
Cc1nn(C)c(NC(=O)c2ccc(Cl)cc2Cl)c1Br,x,12,2,-5,8,x,x
Cc1cc(C)nc(NNC2=CC(=[N+]3CCCC3)CCC2)n1,-10,57*,20,47,0,45*,3
Cc1cc(Br)ccc1NC(=O)CN(C)C(=O)CN1C(=O)NC(C)(C2CC2)C1=O (stereo not given),x,x,-3,-2,-2,x,x
C=CCn1c(N)c(C(=O)NCC2CCCO2)c2nc3ccccc3nc21 (stereo not given),6,-1,29,44,47,x,x
O=C(c1ccccc1)c1ccc(NCCCn2ccnc2)c([N+](=O)[O-])c1,11,0,-5,0,-12,x,x
CNC[C@H](O)c1ccc(O)c(O)c1,-11,54*,31,60,8,66*,-8
COc1ccc(C(=O)OCC(=O)Nc2nnc(-c3ccccc3)o2)cc1,19,42*,-11,5,23,-21,-9
OC(c1ccc(F)c(F)c1)c1nc(-c2cccc(F)c2)cs1 (stereo not given),x,x,x,x,-5,x,x
CC(C)CNC(=O)C(=O)NCC1OCCCN1S(=O)(=O)c1cccs1 (stereo not given),53,0,-8,-13,2,x,x
Oc1ccc(N2CCN(c3nnnn3-c3ccccc3)CC2)cc1,-6,32*,47,99*,6,-3,1
O=[N+]([O-])c1ccc(NN=Cc2cccc([N+](=O)[O-])c2)cc1,x,x,12,x,-12,x,x
COc1cccc(/C=N/NC(=O)N/N=C/c2cccc(OC)c2O)c1O,8,33*,-1,45,38,2,-4
Cc1cccc(C)c1NC(=S)NCCc1ccc(O)c(O)c1,-11,73*,10,60,12,50*,-7
CCn1c(CSc2nnc(-c3ccncc3)n2C)nc2cc(C(=O)O)ccc21,34,-3,5,-7,-5,x,x
S=C(NCc1cccnc1)Nc1ccc(Oc2ccccc2)cc1,32,-10,12,12,-22,x,x
CC(C)(C)c1ccc(S(=O)(=O)O/N=C2/CCCCC2c2ccc([N+](=O)[O-])cc2[N+](=O)[O-])cc1 (stereo not given),28,38*,26,-2,4,-28,2
Cc1c(N2C(=O)c3ccccc3C2=O)c(=O)n(-c2ccccc2)n1C,-16,-2,-3,-11,3,x,x
CSc1ccc(C(O)c2ncc(-c3cccc(F)c3)[nH]2)cc1 (stereo not given),x,x,x,x,-8,x,x
C=CCc1c(C)nc(C)nc1N/N=C/c1ccc([N+](=O)[O-])cc1,34,7,16,26,2,x,x
COc1cccc(C2NC(=O)CCC2[N+](=O)[O-])c1 (stereo not given),39,-4,-3,-6,2,x,x
CN(C)c1ccc(C(CNS(=O)(=O)c2ccc([N+](=O)[O-])cc2)N2CCCC2)cc1 (stereo not given),x,x,-11,37,2,x,x
COc1cccc(-c2n[nH]c(=S)n2Cc2ccco2)c1,35,17,18,-4,3,x,x
Cc1cc(C)nc(SCC(=O)O)n1,-3,5,-12,3,16,x,x
O=C1/C(=C/c2ccc(O)c(O)c2)SC(=S)N1Nc1ccccc1,-19,58*,-2,x,20,31*,9
SMILES,PHOSPHO1 inh,PfM18AAP inh-1,PfGluPho inh,ALR inh,H9c2 protect,PfM18AAP inh-2,CTSL1 counter
Cc1ccc(OCC(=O)Nn2cnnc2)c(Br)c1,-5,66*,-25,-4,-3,57*,5
O=C(Nc1cc(N2CCOCC2)ncn1)NC1(C(F)(F)F)Oc2ccccc2O1,-18,76*,9,-5,36,66*,1
CCOC(=O)CNC(=S)SC,43,0,0,1,7,x,x
O=C(C1=C(O)C(=O)N(CCN2CCOCC2)C1c1ccc([N+](=O)[O-])cc1)c1cc2ccccc2o1 (stereo not given),28,34*,3,70,-1,-36,-1
COc1ccc(C2=Nc3ccccc3OC2)cc1,11,39*,-4,10,-15,-26,-1
COc1cccc(NC(=O)NC2(C(F)(F)F)Oc3ccccc3O2)c1,0,67*,11,4,75*,34*,-1
CCOC(=O)c1cc(-c2csc(Nc3c(C)cc(C)cc3C)n2)on1,36,0,-10,1,-14,x,x
O=C(Nn1cnnc1)c1ccccc1-c1ccccc1,3,56*,-3,10,5,64*,-6
CCN(CC)C(=O)c1ccc2c(c1)N(Cc1ccccc1)C(=O)CS2=O (stereo not given),-22,54*,33,-5,-4,-25,-3
COCCN(C(=O)COC(=O)Cc1coc2cc3c(cc12)CCC3)c1c(N)n(Cc2ccccc2)c(=O)[nH]c1=O,x,x,1,50,-6,x,x
O=C(NCCO)c1ccc(-c2ccc3nncn3c2)cc1,x,x,x,x,5,x,x
COc1ccc(CC(=O)NCc2n[nH]c(=S)n2-c2cccc(C)c2)cc1,1,40*,42,34,9,-17,3
COc1ccc(/C=C2/C(=O)N(CC3CCCO3)C(=S)N2C)c(OC)c1 (stereo not given),1,-4,15,5,7,x,x
O=c1ccc2[n+]([O-])c3ccc(O)cc3oc-2c1,1,39*,-27,x,7,-37,4
CC(/C=N/n1cnnc1)=C\c1ccco1,-8,55*,2,x,2,-7,2
Cc1nc(SCc2ccc(O)c([N+](=O)[O-])c2)c([N+](=O)[O-])[nH]1,51,47*,58,47,8,-3,3
Cc1c(C#N)c(O)n(C)c(=O)c1N=Nc1ccc(S(N)(=O)=O)cc1,-1,35*,28,x,-12,-40,5
N#Cc1c(NC(=O)CSc2ccccn2)oc(-c2ccccc2)c1-c1ccccc1,10,50*,-47,x,0,-37,2
O=C(NNC(=O)C1CCN(S(=O)(=O)c2ccccc2)CC1)c1ccccc1O,-10,40*,-40,0,31,-8,-7
CCOC(=O)c1nc2c(=O)n(C)c(=O)n(C)c2n(C)c1=O,x,x,0,-14,4,x,x
O=C(NCCOc1ccccc1Cl)c1ccc2c(c1)S(=O)(=O)c1cc(Cl)ccc1C2=O,x,x,0,-1,3,x,x
O=C(CSc1ncn[nH]1)Nc1ccc(Cl)c(S(=O)(=O)N2CCOCC2)c1,-5,57*,-2,-2,0,52*,0
Cc1ccc(C2=Nc3ccccc3SC(c3cccc([N+](=O)[O-])c3)C2)cc1 (stereo not given),26,33*,20,19,-12,-51,3
O=[N+]([O-])c1ccc(CNc2cccc(F)c2)s1,30,-9,6,-1,-4,x,x
CCc1ccc(NC2CC(=O)N(CCc3ccc(OC)c(OC)c3)C2=O)cc1 (stereo not given),-26,-4,-3,-2,-8,x,x
